Most compounds without a hit are left out; they make up all but 1.3% or so of the library.
Apoferritin bind – qHTS Assay for Identification of Novel General Anesthetics; Ferritin light chain (Equus caballus), P02791; apoferritin/1-aminoanthracene competitive binding, fluorescence; Potency, µM (titrated, usually from 77.5 µM), inactives show top-dose activity change, negative = displacement, most hits filed as inhibitors; actives 0.074% (n = 350,000); AID 485281, 2010; also: nearly all actives have a fitted effect of over 20% in size
Target sequence (P02791 2-175 limits assumed): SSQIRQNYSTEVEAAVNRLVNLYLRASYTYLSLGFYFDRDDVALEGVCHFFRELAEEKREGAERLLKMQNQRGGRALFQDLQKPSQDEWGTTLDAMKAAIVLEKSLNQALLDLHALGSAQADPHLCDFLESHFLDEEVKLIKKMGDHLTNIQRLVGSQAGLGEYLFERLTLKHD
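Concentration-response curves derived by four-parameter Hill fitting of normalized fluorescence, where compounds displaced 1-AMA from 10 uM horse apoferritin following a brief 10 min room-temperature incubation; propofol titration acted as positive control.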
PKM2 activator – qHTS Assay for Activators of Human Muscle isoform 2 Pyruvate Kinase; purified PKM2, Kinase-Glo ATP luminescence, activation; response scale: 0% is enzyme alone, no compound; actives 0.34% (n = 260,000); Potency, µM (series often up to 57.5 µM), for the others: at the highest dose activation, most hits filed as activators; also: nearly all actives have a fitted effect of over 55% in size
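hPK-M2, >95% pure; 0.1 mM ADP / 0.5 mM PEP final; imidazole pH7.2 buffer w/ 7 mM MgCl2, 50 mM KCl; 1 h RT; Kinase-Glo lum. Intermediate enzyme activity for dual inhibitor/activator qHTS.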
GALK inh – qHTS Assay for Inhibitors of Human Galactokinase (GALK). AID 1868, 2009. Potency, µM (doses to about 57.5 µM), for the others: at the top dose activity change, negative = inhibition, usual class: inhibitors. Purified GALK, Kinase-Glo residual ATP luminescence. actives 0.007% (n = 270,000). P51570
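Kinase-Glo Plus luminescence measured ATP left after a 1 h room-temperature reaction. The reaction used 5 nM GALK, 100 uM galactose and 35 uM ATP at pH 8.0 (20 mM HEPES, 5 mM MgCl2, 60 mM NaCl, 1 mM DTT, 0.01% BSA).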
mIDH1 inhibitor – qHTS for Inhibitors of mutant isocitrate dehydrogenase 1 (IDH1): qHTS. IDH1-R132H enzyme, NADPH consumption, diaphorase/resazurin fluorescence. Potency, µM (top dose mostly 76.6 µM), inactives show at the top dose activity change, negative = inhibition, actives largely listed as inhibitors. actives 0.093% (n = 390,000); also: nearly all actives have a fitted effect of over 65% in size
Target sequence (O75874 whole entry R132H, stated change not applied): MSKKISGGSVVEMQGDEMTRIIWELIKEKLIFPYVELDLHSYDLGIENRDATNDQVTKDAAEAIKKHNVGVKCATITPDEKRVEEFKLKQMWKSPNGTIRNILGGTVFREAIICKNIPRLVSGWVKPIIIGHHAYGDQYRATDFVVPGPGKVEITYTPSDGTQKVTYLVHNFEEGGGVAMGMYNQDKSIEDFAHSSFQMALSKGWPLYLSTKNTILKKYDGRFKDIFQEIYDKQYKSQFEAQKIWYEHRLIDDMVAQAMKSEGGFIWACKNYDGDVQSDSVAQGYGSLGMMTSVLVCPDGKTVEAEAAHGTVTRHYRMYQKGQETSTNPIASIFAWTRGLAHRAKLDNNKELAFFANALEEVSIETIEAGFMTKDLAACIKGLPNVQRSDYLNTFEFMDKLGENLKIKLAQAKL
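IDH1-R132H (0.5 ug/mL dispensed) in pH 7.5 Tris buffer was preincubated 30 min with compound, then given a substrate mix of 0.016 mM NADPH and 2 mM alpha-KG for 80 min at room temperature; remaining NADPH was read by diaphorase/resazurin fluorescence.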
TrxR1 inh – qHTS Assay for Inhibitors of Mammalian Selenoprotein Thioredoxin Reductase 1 (TrxR1): qHTS; Thioredoxin reductase 1, cytoplasmic (Rattus norvegicus), O89049; recombinant rTrxR1, NADPH fluorescence consumption, selenite substrate; Potency, µM (top dose mostly 114 µM), for the others: top-dose activity change, negative = inhibition, actives largely listed as inhibitors; actives 1% (n = 390,000); AID 588453, 2011; also: nearly all actives have a fitted effect of over 65% in size
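Rat TrxR1 (90 nM in the dispensed reagent) was pre-reduced with 400 uM NADPH for 5 min at room temperature, then incubated with compound for 15 min. After 400 uM selenite was added, NADPH fluorescence (Ex 340/Em 450 nm) was followed for 8 min.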
TrxR1 substrate – qHTS Assay for Substrates of Mammalian Selenoprotein Thioredoxin Reductase 1 (TrxR1): qHTS; Thioredoxin reductase 1, cytoplasmic (Rattus norvegicus), O89049; purified TrxR1 substrate turnover, NADPH consumption readout; Potency, µM (series often up to 114 µM), inactives show at the top dose activity change, negative = substrate turnover; actives 0.01% (n = 390,000); AID 588456, 2011; also: nearly all actives have a fitted effect of over 50% in size
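Rat TrxR1, dispensed at 90 nM, was prereduced with 400 uM NADPH (final) for 5 min at ~22 deg C, then incubated with compound 15 min before 400 uM selenite. A first-read NADPH fluorescence drop versus no-compound background flagged substrates.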
Active calls of the source: *; ? = inconclusive; · = no result shown; [ ] = another dose, or the depositor's remark. Calls follow the shape of the dose curve; as a rule, active = well fitted curve in the direction sought with a large enough effect; inconclusive = small, poorly fitted or top-dose-only effect, or another doubt; inactive = no such curve, though single readings can be large; an effect the other way counts as inactive or inconclusive. % is scaled to controls: 0 for no effect and ±100 for the full control effect; potency is read from the fitted curve at half-maximal effect.

SMILES	Apoferritin bind	PKM2 activator	GALK inh	mIDH1 inhibitor	TrxR1 inh	TrxR1 substrate
COc1ccc(C(=O)N/N=C/c2ccc(N3CCOCC3)s2)cc1OC	·	·	·	-14%	-13%	-12%
O=S(=O)(/C=C/C=C/S(=O)(=O)c1ccccc1)c1ccccc1	·	·	·	-2%	2µM*	12%[57.1 µM]
O=C1NC(=O)/C(=C/c2ccc3c(c2)OC(F)(F)O3)S1	·	·	·	·	-8%[57.1 µM]	-3%[57.1 µM]
Cc1nc2ccc(N=NN(C)C)cc2[nH]1	0%	10µM*	3%	-4%	11%	0%
O=C(/C=C/c1cccs1)Nc1sc2c(c1C(=O)O)CCCC2	-12%	-1%	-13%	17%	-18%	-16%
Cc1cc2c(cc1S(=O)(=O)CCC(=O)N1CCN(c3ccccc3)CC1)OCC(=O)N2	-5%	·	·	1%	9%	-4%
O=C(Nc1ccc(N2CCOCC2)cc1)c1ccc2nc(-c3ccco3)c(-c3ccco3)nc2c1	-4%	1%	-3%	0%	-20%	1%[57.1 µM]
CN(C)S(=O)(=O)c1cccc(NC(=S)NC23CC4CC(CC(C4)C2)C3)c1	-14%	·	-1%	-10%	-8%	-5%
CC(C)NC(=O)CCN1C(=O)c2ccccc2Sc2ncccc21	-1%	·	·	1%	24%	4%
O=[N+]([O-])c1cc(S(=O)(=O)C(F)(F)F)ccc1Sc1nc2ccccc2s1	-18%	-3%	0%	23%	1.6µM*	-7%
CCc1ccc(O)c(N=Cc2ccccc2O)c1	-11%	10%	-3%	3%	-2%[57.1 µM]	8%[57.1 µM]
COc1ccc(N(C(=O)CCl)C(C(=O)NCCc2ccccc2)c2cccs2)cc1Cl (configuration not stated)	-9%	-3%	-2%	-7%	14µM*	-8%
O=C(O)c1ccc(Nc2nc3ccccc3c3nncn23)cc1	0%	·	·	-17%	2%	-5%
CCCc1cc(=O)oc2c(CN3CCN(C)CC3)c(O)ccc12	366%	·	4%	-8%	79µM*	869%
COc1ccc(-c2nc3sc(CCNS(=O)(=O)c4c(C)cc(C)cc4C)c(C)n3n2)cc1	6%	·	·	-2%	-2%[57.1 µM]	-4%[57.1 µM]
Cc1nc([N+](=O)[O-])c(Br)n1Cc1ccc(Cl)c(Cl)c1	?	15%	-11%	?	10µM*	-4%
CC(C)(C)n1ncc2c(=O)n(Cc3ccc(C(F)(F)F)cc3)cnc21	·	·	·	·	-18%	-7%
O=C(NC(=S)Nc1nc(-c2cccc([N+](=O)[O-])c2)cs1)c1cc(Cl)ccc1Cl	-5%	-4%	6%	-4%	28µM*	3%[57.1 µM]
NC(=O)/C(=N\OC(=O)c1ccco1)c1nc(-c2ccc(Br)cc2)cs1	?	3%	-2%	-8%	7.1µM*	7%
CCOc1ccc(-n2ccnc2SCC(=O)Nc2ccc(OC)cc2OC)cc1	-6%	·	·	0%	7%[57.1 µM]	0%[57.1 µM]
CCCCCCCCCCCCCCCCCCN(CCCCCCCCCCCCCCCCCC)c1ccc(/C=C/c2ccc(C=O)cc2)cc1	·	·	·	·	15%	6%
Clc1cccc(Cl)c1CNc1ccc(N2CCCC2)cc1	-14%	9%	0%	33%	3.5µM*	5%[57.1 µM]
Cc1ccc(-c2nn(-c3cccc(F)c3)cc2CN2CCN(c3ccccn3)CC2)o1	3%	16µM*	-2%	0%	?	-2%
COc1ccc(NC(=O)COC(=O)/C=C/C(=O)OCC(=O)Nc2ccc(OC)c(Cl)c2)cc1Cl	-14%	-19%	-2%	4%	-17%	-3%
O=C(NCCc1ccc(O)c(O)c1)C1COc2ccccc2O1 (configuration not stated)	-9%	·	0%	-4%	45µM*	4%
SMILES	Apoferritin bind	PKM2 activator	GALK inh	mIDH1 inhibitor	TrxR1 inh	TrxR1 substrate
COC(=O)NCc1c(C)nn(-c2ccccc2)c1-n1cccc1	-6%	·	·	0%	-6%	-6%
COc1ccc(C2Nc3ccccc3C(=O)N2Cc2ccco2)cc1COc1ccc(F)cc1 (configuration not stated)	-21%	14µM*	0%	1%	-6%[57.1 µM]	45%
COC(=O)[C@@]12CCCCN1[C@H](c1ccc(-c3ccc(F)cc3)c(OC)c1)[C@H]1C(=O)N(C)C(=O)[C@H]12	·	·	·	-4%	12%[57.1 µM]	5%[57.1 µM]
CCc1ccc(C(C)NC(=S)NC2CCCCC2)cc1 (configuration not stated)	-15%	-9%	0%	5%	15%	-1%
O=C(CCCCl)Nc1c2c(nn1-c1ccccc1)CSC2	-12%	3%	-1%	8%	27%	5%
COc1ccc2c(c1OC)C(=O)N1c3ccccc3C(=O)N(Cc3ccco3)C21 (configuration not stated)	·	·	·	·	40µM*	1%
CCCc1cc(=O)oc2c(CN(CC)CC)c(O)c(Cl)cc12	541%	1%	-1%	-2%	18µM*	953%
CCC(=O)NC(=S)Nc1ccc(NC(=O)c2ccco2)cc1	1%	-9%	1%	-5%	-1%[57.1 µM]	2%[57.1 µM]
CCOc1ccc(CCNC(=O)c2cc3c(-c4ccccc4F)nn(C)c3s2)cc1OCC	5%	·	·	-9%	33%	7%
O=C(NCCc1ccccc1)C1COc2ccccc2O1 (configuration not stated)	-4%	·	1%	6%	16%	4%
CCn1nc(-c2ccc(C)cc2)nc2c(=O)n(C)c(=O)nc1-2	·	·	·	·	?	50µM*
COc1ccc(C(C)=O)cc1CC(=O)NC1CCCCCC1	-17%	-7%	0%	2%	5%	-3%
COc1ccc(CCNC(=O)CCCn2nc(C)c3sc4ccccc4c3c2=O)cc1OC	-3%	·	·	15%	20%	11%
O=[N+]([O-])c1ccccc1OCCCn1cnc2ccccc21	?	18µM*	-1%	10%	1%[57.1 µM]	3%[57.1 µM]
COc1ccc(C(=O)/C(=C\c2ccco2)N2C=CC=CC2=C(C#N)C#N)cc1	?	25%	0%	6%	8.9µM*	3%
COc1ccc(C(=O)Cn2c(C)nc([N+](=O)[O-])c2Br)cc1	4%	-2%	-4%	9%	18µM*	14%[57.1 µM]
CCCCCCCCCCCCCCCC[n+]1ccc(C)cc1	·	·	·	·	-29%	-10%
Cc1cc(Cl)nc2nc(Cl)ccc12	·	·	·	·	-7%[0.0914 µM]	-3%
O=C(CCN1C(=O)c2ccccc2C1=O)Nc1sc2c(c1C(=O)NCc1ccco1)CCCC2	?	-13%	0%	8%	20µM*	1%[57.1 µM]
